# Assay outcomes from PubChem BioAssay.
# hgDAF12 agonist: agonists of H. glycines DAF-12 nuclear receptor; AID 687014; 370,000 compounds, 1.8% hits; HEK293 GAL4-hgDAF12 UAS-luciferase reporter, agonist luminescence; normalized to butyrate control; activation, % at 6.8 µM;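 active = activation above a cutoff set at the mean of all screened compounds plus 3 SD, cut at about 10% in these data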;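 note: 0% = DMSO wells and 100% = sodium butyrate wells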
# ssDAF-12 act: activates DAF-12 receptor from parasite S. stercoralis. HEK293 ssDAF-12/GRIP1 lit1-tk-luc reporter, luminescence; % of 3 µM dafachronic acid response. 370,000 compounds, 1% hits. activation, % at 6.8 µM;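 active = activation above the mean over all tested compounds plus 3 SD, cut at about 0.9% in these data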;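 note: 0% = DMSO-only wells and 100% = 3 µM delta7-dafachronic acid wells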
# hcDAF-12 act: activates DAF-12 receptor from parasite H. contortus; HEK293 hcDAF-12 lit1-tk-luc reporter, luminescence; 0% DMSO, 100% Δ7-dafachronic acid; activation, % at 6.8 µM; 370,000 compounds, 1.4% hits;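 active = activation above the mean of all tested compounds plus 3 SD, cut at about 5.5% in these data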;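 note: 100% = response to 3 µM Δ7-dafachronic acid high control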
# DAX1 inh-1: inhibitors of human orphan nuclear receptor DAX1 (NR0B1). 340,000 compounds, 0.99% hits. inhibition, % at 6.75 µM. HEK293 Gal4-DAX1 luciferase reporter, luminescence;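 active = inhibition above the mean over all tested compounds plus 3 SD, cut at about 4.2% in these data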;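 note: 0% = DAX1-transfected cells with DMSO and 100% = empty-vector control cells with DMSO; inhibition shows as a rise in luminescence from relieved DAX1 repression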
# Target sequence (P51843 207-470 limits assumed): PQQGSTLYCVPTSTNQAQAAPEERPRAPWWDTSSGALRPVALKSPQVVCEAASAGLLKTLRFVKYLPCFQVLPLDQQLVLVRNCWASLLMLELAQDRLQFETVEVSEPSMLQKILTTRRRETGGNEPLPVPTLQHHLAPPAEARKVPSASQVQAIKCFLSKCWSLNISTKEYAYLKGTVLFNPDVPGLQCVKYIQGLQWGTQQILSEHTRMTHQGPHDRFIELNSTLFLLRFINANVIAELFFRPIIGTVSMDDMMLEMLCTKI
# DAX1 inh-2: blocks DAX1 repression of SF-1 activated StAR promoter; HEK293T StAR-luciferase reporter, SF-1/DAX-1 repression relief; inhibition, % at 6.8 µM; 370,000 compounds, 1.1% hits; AID 652010;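 active = inhibition above the mean over all tested compounds plus 3 SD, cut at about 3.6% in these data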;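 note: 0% = DAX-1 cells with DMSO and 100% = cells lacking DAX-1 with DMSO; higher inhibition means more luminescence from relief of DAX-1 repression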
# hgDAF12 ag: confirmation of H. glycines DAF-12 agonists; shares compounds with hgDAF12 agonist; 3,300 compounds, 80% hits; activation, % at 6.8 µM; HEK293 GAL4-hgDAF12 luciferase reporter, agonist mode; percent of butyrate response;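 active = mean activation over triplicate wells above the hit cutoff derived from the earlier primary screen, cut at about 11% in these data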;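 note: 0% = DMSO low control and 100% = 2 mM sodium butyrate high control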
# LXRb DAF12 ctr: counter-screen for DAF-12 agonists: agonists of human LXR-beta. shares compounds with hgDAF12 agonist. HEK293 Gal4-LXR luciferase reporter, 24 h. activation, % at 6.8 µM. 3,300 tested, under 10 active;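 active = mean activation of the triplicate above a set limit carried over from the primary screen, none filed active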
# The depositor's hits bear a star; . = not tested or not shown. The list is not random: actives were taken first. Their share in the collection is about 4.1%.
SMILES,hgDAF12 agonist,ssDAF-12 act,hcDAF-12 act,DAX1 inh-1,DAX1 inh-2,hgDAF12 ag,LXRb DAF12 ctr
C=CCn1c(O)c(N=Nc2ccccc2O)c2ccccc21,0,-1,3,-1,0,.,.
O=C1/C(=C/c2ccccc2)CCCc2ccccc21,14*,0,3,0,1,11*,0
Cc1cccc(C)c1NC(=O)C1CCN(c2ncccn2)CC1,-3,-2,-1,.,-1,.,.
NNC(=O)c1cccc(COc2ccc(Br)cc2)c1,19*,-1,4,-4,3.7*,22*,1
Nc1cc(Cl)ccc1Oc1ccc2ccccc2c1,22*,1,4,1,2,8,0
O=C(Nc1ccc(Br)cc1)c1ccc2ncsc2c1,19*,1.0*,5,-2,2,15*,1
O=C1CCC[C@H]2Cc3nc4cccc(Cl)c4cc3C[C@]23CCCN13,2,-1,-2,.,.,.,.
N=c1oc2ccccc2cc1C(=O)NC1CCCCCC1,14*,0,2,0,2,14*,1
Cc1cc(N/C=C/C(=O)c2ccc(Br)cc2)no1,4,0,2,0,1,.,.
O=C(Nc1ccccc1)Nc1ccccc1Br,19*,0,5,1,4.1*,7,0
Nc1ncc(Br)cc1N=Cc1ccccc1,18*,0,6.0*,1,3,10,1
OC(c1ccccc1)(c1ccccc1)C1CCN(CCCOc2ccc(Cl)cc2)CC1,0,-1,1,.,.,.,.
CCN(CC)c1ccc(NC(=O)c2cccnc2)cc1,4,-1,1,0,1,.,.
CN(C1=NS(=O)(=O)c2ccccc21)c1ccc(OC(=O)c2ccccc2F)cc1,-1,-2,0,2,0,.,.
Fc1ccc(CNC2CCN(Cc3ccccc3)CC2)cc1,4,0,-1,2,1,.,.
CSc1ccccc1-c1nnc(-c2ccc(Cl)cc2Cl)o1,1,-1,-1,1,0,.,.
C/C(=N/NC(=O)c1cc(C(C)C)[nH]n1)c1cccs1,14*,0,6.1*,1,3,16*,1
COc1cccc(NC(=O)c2ccccc2)c1,8,-1,2,0,2,.,.
O=C(Nc1ccccc1F)Nc1ccccc1F,10,-1,1,-1,1,.,.
CCOC(=O)N1CCN(C(=O)c2ccc3nc(N4CCC(C)CC4)sc3c2)CC1,0,-2,-1,-2,-1,.,.
O=C(CSc1nc2ccccc2nc1N1CCCCC1)NCc1ccc(Cl)cc1Cl,2,-1,0,.,0,.,.
O=C(O)CC1=C(Nc2ccccc2)C(=O)N(c2ccccc2)C1c1ccc(F)cc1 (stereo not drawn),18*,-1,3,0,2,11*,0
O=c1c(N=Nc2ccccc2)c[nH]n1-c1ccccc1,10,0,3,2,2,.,.
CC1=CC2=C(C=O)C(=O)C(C)(O)C(O)C2=CO1 (stereo not drawn),-2,-2,1,0,1,.,.
NC(=O)c1c[nH]c2ccccc12,-1,-1,4,1,0,.,.
COc1cc(SC)ccc1C(=O)Nc1ccncc1,4,-1,-2,-2,-1,.,.
Cc1oncc1C(=O)Nc1cccc2ccccc12,3,-1,-2,0,0,.,.
C/C(=N/N=C1/NC(=O)CC(C(=O)Nc2ccccc2)S1)c1cccs1 (stereo not drawn),13*,-1,0,-1,0,0,0
